The list is not random: actives were taken first. Their share in the collection is about 3.1%.
TrxR1 inh: rat TrxR1 inhibition; Potency, µM (titrated, usually from 114 µM), without a hit: at the top dose activity change, negative = inhibition, most hits filed as inhibitors; recombinant rTrxR1, NADPH fluorescence consumption, selenite substrate; O89049; actives 1% (n = 390,000); further: on the % scale 0 is the no-effect control and ±100 the full control effect; nearly all actives have a fitted effect of over 65% in size
Target sequence (O89049 whole entry, looked up): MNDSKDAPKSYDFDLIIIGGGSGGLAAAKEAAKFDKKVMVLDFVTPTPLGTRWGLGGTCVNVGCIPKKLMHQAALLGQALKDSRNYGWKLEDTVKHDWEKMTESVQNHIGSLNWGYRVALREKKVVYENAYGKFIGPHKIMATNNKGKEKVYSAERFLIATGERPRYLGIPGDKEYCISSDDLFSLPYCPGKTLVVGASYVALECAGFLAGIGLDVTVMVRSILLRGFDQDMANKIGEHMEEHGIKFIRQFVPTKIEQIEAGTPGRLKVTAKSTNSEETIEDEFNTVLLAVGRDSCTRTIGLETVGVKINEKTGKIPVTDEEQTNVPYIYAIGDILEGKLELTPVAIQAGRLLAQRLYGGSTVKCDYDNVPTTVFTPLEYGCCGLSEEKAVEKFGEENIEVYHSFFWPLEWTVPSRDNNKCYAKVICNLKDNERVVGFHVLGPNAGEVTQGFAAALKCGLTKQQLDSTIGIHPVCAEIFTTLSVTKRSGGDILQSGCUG
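Rat TrxR1 (90 nM in the dispensed reagent) was pre-reduced with 400 uM NADPH for 5 min at room temperature, then incubated with compound for 15 min. After 400 uM selenite was added, NADPH fluorescence (Ex 340/Em 450 nm) was followed for 8 min.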
TrxR1 substrate: rat thioredoxin reductase 1 substrate activity; O89049; purified TrxR1 substrate turnover, NADPH consumption readout; Potency, µM (doses to about 114 µM), for inactives: top-dose activity change, negative = substrate turnover; actives 0.01% (n = 390,000); further: on the % scale 0 is the no-effect control and ±100 the full control effect; nearly all actives have a fitted effect of over 50% in size
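Rat TrxR1, dispensed at 90 nM, was prereduced with 400 uM NADPH (final) for 5 min at ~22 deg C, then incubated with compound 15 min before 400 uM selenite. A first-read NADPH fluorescence drop versus no-compound background flagged substrates.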
mIDH1 inhibitor: human IDH1 R132H inhibition; O75874; Potency, µM (highest dose often 76.6 µM), inactives show at the top dose activity change, negative = inhibition, most hits filed as inhibitors; AID 602179; IDH1-R132H enzyme, NADPH consumption, diaphorase/resazurin fluorescence; actives 0.093% (n = 390,000); further: on the % scale 0 is the no-effect control and ±100 the full control effect; nearly all actives have a fitted effect of over 65% in size
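IDH1-R132H (0.5 ug/mL dispensed) in pH 7.5 Tris buffer was preincubated 30 min with compound, then given a substrate mix of 0.016 mM NADPH and 2 mM alpha-KG for 80 min at room temperature; remaining NADPH was read by diaphorase/resazurin fluorescence.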
A549 viability: kills or reduces viability of A549 cells in Nrf2 counter-screen; A549 ARE-Fluc cells, CellTiter-Fluor viability, 18-24 h; Potency, µM (top dose mostly 46 µM), inactives show at the top dose activity change, negative = cytotoxicity, usual class: inhibitors; actives 0.16% (n = 390,000); AID 504648; further: on the % scale 0 is the no-effect control and ±100 the full control effect
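A549 ARE-Fluc cells in 5% FBS OPTI-MEM, 5000 cells/well, rested 2 h then exposed to compounds in concentration-response for 18-24 h at 37 °C. Viability by CellTiter-Fluor fluorescence (Ex 405/Em 525) after 30 min; luciferase luminescence (BugLite, 15 min, RT) read afterwards.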
Nrf2 block: inhibitors of Nrf2 signaling. actives 2.1% (n = 360,000). Potency, µM (titrated, usually from 46 µM), for the others: at the top dose activity change, negative = inhibition, actives largely listed as inhibitors. A549 ARE-Fluc reporter, luciferase luminescence, 18-24 h; further: on the % scale 0 is the no-effect control and ±100 the full control effect; nearly all actives have a fitted effect of over 60% in size
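A549 ARE_Fluc cells (5000/well, 5% FBS OPTI-MEM) pre-incubated 2 h, then treated with compounds 18-24 h at 37C/5% CO2 in concentration-response. CellTiter-Fluor viability read first; BugLite luciferase luminescence after 15 min at room temperature gives Nrf2 activity.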
Mito fusion act: inhibitors of mitochondrial division or activators of mitochondrial fusion. S. cerevisiae fusion-defective mutant growth rescue, CellTiterGlo 48 h. Potency, µM (series often up to 46.1 µM), for the others: at the highest dose growth rescue (activation), most hits filed as activators. actives 0.23% (n = 320,000). AID 485298; further: % of control where 0% means no effect; nearly all actives have a fitted effect of over 45% in size
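Temperature-sensitive fusion-defective S. cerevisiae (e.g. fzo1-1, mgm1-5) were grown with compound in YPEG medium (3% ethanol, 3% glycerol) for 48 hours at 37C. Growth rescue was measured as viability by CellTiterGlo luminescence after 10 minutes at ambient.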
* hit, by the source's call; ? = inconclusive; . = no result shown; [ ] = remark or other dose. The call rests on the fitted dose curve; in most records, active means well fitted curve in the direction sought with a large enough effect; inconclusive means small, poorly fitted or top-dose-only effect, or another doubt; inactive means no such curve, though single readings can be large; an effect the other way counts as inactive or inconclusive. Potency means the concentration at half of the fitted maximal effect.

SMILES | TrxR1 inh | TrxR1 substrate | mIDH1 inhibitor | A549 viability | Nrf2 block | Mito fusion act
CS(=O)(=O)NCCc1csc2nc(-c3ccccc3)nn12 | 8.7%[57.1 µM] | 3.7%[57.1 µM] | 11.4% | -12.8% | . | .
NS(=O)(=O)c1ccc(CCNc2nc3c(-c4cccc(F)c4)nnn3c3ccc(Cl)cc23)cc1 | 10.3% | 10.0% | -1.6% | 8.8% | ? | .
CCN(CC)S(=O)(=O)c1cnccc1N1CCN(c2cccc(Cl)c2)CC1 | -8.9% | -11.7% | 4.6% | ? | ? | 12.6µM*
CC(=O)Nc1cccc(OCc2cccc(C3Nc4ccccc4C(=O)N3Cc3ccco3)c2)c1 (stereo not drawn) | . | . | . | -15.2% | ? | .
CCOc1ccc(N(CC(=O)Nc2ccccc2C)S(=O)(=O)c2c(C)noc2C)cc1 | 20.9% | 5.2% | -3.6% | 0.7% | 26.7% | 2.2%
CC(=O)c1ccc(NC(=O)CN(C)S(=O)(=O)c2cc3c(cc2C)NC(=O)CO3)cc1 | 16.1%[57.1 µM] | 5.2%[57.1 µM] | -1.5% | 2.8% | . | .
Clc1ccc(C(c2nnnn2C2CCCC2)N2CCN(Cc3ccncc3)CC2)cc1 (stereo not drawn) | 6.0%[57.1 µM] | 7.2%[57.1 µM] | 2.5% | 0.0% | -2.7% | 4.4%
COCCN1CCn2c(nc3cc(NC(=O)c4cccs4)ccc32)C1 | 44.7µM* | -0.3% | 10.3% | -3.7% | ? | 3.7%
CC(=O)Nc1ccc(S(=O)(=O)N2CCN(S(=O)(=O)c3ccc4c(c3)OCCO4)CC2)cc1 | . | . | . | -10.0% | ? | .
Cc1cc(Nc2cccc(C(F)(F)F)c2)nc2ccc(NC(=O)c3cncc(Br)c3)cc12 | 6.0% | -5.1% | 6.6% | -21.4% | 20.6µM* | .
Cc1ccc(S(=O)(=O)/N=C2/NC(=O)/C(=C\c3cc(Br)cc(Br)c3O)S2)cc1 | -23.6% | -12.2% | -9.5% | -10.1% | 2.3% | -6.4%
Cc1ccc(Cn2ccsc2=NC(=O)CCl)cc1 | ? | 9.1% | -2.0% | -4.0% | 9.9% | 2.4%
Cc1ccc(NC(=O)c2sc3nc4c(c(-c5ccco5)c3c2N)CCC4)cc1 | -17.5% | -6.3% | -3.4% | -12.2% | 18.4µM* | -3.2%
COc1cccc(C2=Nn3c(nnc3-c3cccc(OC)c3OC)SC2)c1 | . | . | . | -0.8% | -8.0% | .
COc1ccc(/C=N/NC(=O)c2cccc([N+](=O)[O-])c2)cc1OC(=O)c1ccccc1 | 15.4%[57.1 µM] | 3.8%[57.1 µM] | -4.1% | -15.7% | -13.4% | -3.9%
COc1ccc(-c2nc(N)n(S(=O)(=O)c3ccc(C)cc3)n2)cc1 | 19.3%[57.1 µM] | -16.3%[57.1 µM] | 2.3% | 2.0% | -7.8% | -1.0%
O=C(CNC(=O)c1ccccc1)OC(CCc1ccccc1)C(=O)Nc1cc(C(F)(F)F)ccc1Cl (stereo not drawn) | . | . | . | -0.4% | 13.1% | .
Cc1c(C)c2c(OCC(=O)NCc3ccccn3)cc3c(c2oc1=O)CCC(C)(C)O3 | 89.1µM* | 421.6% | 2.5% | -2.6% | -17.2% | 11.4%
CCOc1ccc(OCC)c(NC(=O)c2cnc(SC)nc2-c2ccccc2)c1 | 11.0% | 0.2% | -1.0% | 0.1% | 0.8% | .
COc1cccc(CC(=O)Nc2ccc3nc(Nc4cccc(C(F)(F)F)c4)cc(C)c3c2)c1 | 27.5% | 50.7% | -2.7% | -27.7% | ? | .
CCOC(=O)c1[nH]c(=O)[nH]c1CSc1nc(C)cc(C)n1 | -4.9%[57.1 µM] | -2.2%[57.1 µM] | 11.2% | 0.0% | . | 0.7%
Cc1ccc(NC(=O)Nc2cccnc2)cc1NC(=O)Nc1cccnc1 | 13.9% | 9.0%[0.0914 µM] | 1.2% | -16.2% | 18.4µM* | 11.5%
CS(=O)(=O)Nc1ccc(-c2nc3ccccc3s2)cc1 | 79.4µM* | 582.5% | . | 0.0% | ? | .
CC(C)c1nnc(NC(=O)c2nc(S(=O)(=O)Cc3ccccc3)ncc2Cl)s1 | 50.1µM* | -1.6% | 2.7% | ? | ? | -38.2%
CCOc1ccc(-c2cn3c(n2)sc2cc(C(=O)NCCc4ccc(OC)c(OC)c4)ccc23)cc1 | 14.5% | 16.6% | -11.1% | 0.7% | ? | .
SMILES | TrxR1 inh | TrxR1 substrate | mIDH1 inhibitor | A549 viability | Nrf2 block | Mito fusion act
Cc1cc(/C=C2\SC(=S)NC2=O)c(C)n1C | 25.1µM* | -18.1% | -5.7% | -25.7% | -6.8% | 1.7%
CC(=O)NC(c1ccccc1)c1cc(Cl)c2cccnc2c1O (stereo not drawn) | -14.6% | -10.1% | -1.4% | ? | 18.4µM* | 2.9%
CC(C)CC(=O)n1nc(-c2ccco2)nc1NCc1ccc(Cl)cc1 | 24.1% | 6.2% | -0.4% | 3.0% | ? | .
O=C(Nc1ccc(S(=O)(=O)NC2CCCCC2)cc1)c1ccc(Br)o1 | 7.1% | 1.0% | 1.9% | -12.6% | 14.6µM* | 1.8%
CCOc1cccc(C2C=C(c3ccc4c(c3)OCO4)NC(c3ccccc3Cl)N2)c1O (stereo not drawn) | -7.2% | -0.8% | . | -0.4% | 15.0% | .
Nc1c(C(=O)Nc2ccc(Br)cc2)sc2nc(-c3ccco3)ccc12 | -33.9% | -4.5% | 3.3% | ? | 13µM* | 1.8%
CC(=O)NC1CCCC1C#N (stereo not drawn) | 14.2% | 4.4% | . | . | . | .
Cc1ccc(CN(Cc2cccn2-c2nnc(N3CCCC3=O)s2)C(=O)Nc2ccc(F)cc2)cc1 | 22.7% | 3.9% | -2.7% | 0.7% | 0.9% | .
Cc1ccc2c(CC(=O)N(Cc3ccc(N(C)C)cc3)Cc3ccco3)coc2c1C | 4.0% | 11.1% | -5.2% | -4.7% | 23.1µM* | .
COc1ccc(CN2CCN(C(=O)C3CCN(S(=O)(=O)c4cccs4)CC3)CC2)c(OC)c1OC | -7.4% | -4.6% | -11.1% | -3.7% | 14.6µM* | 2.5%

Screening data: PubChem BioAssay, National Center for Advancing Translational Sciences (NCATS)
